Assay results from paper PMC7862700, “An all-to-all approach to the identification of sequence-specific readers for epigenetic DNA modifications on cytosine”.

What was measured:
Assay in all cases: DAPPL (digital affinity profiling via proximity ligation, sequencing); 10 mM Tris-HCl pH 7.5, 50 mM NaCl, 1 mM DTT, 4% glycerol, room temperature, 30 min; GST-TFs on glutathione beads, 16-mer random dsDNA library, 0.1% formaldehyde crosslink after washing; high values mean tight binding
Conditions in all cases: protein: recombinant; tags: N-terminal GST; dsDNA, one strand shown
FLI1 = biological target: T1, FLI1 (Homo sapiens, UniProt Q01543 1-452)
T1 sequence: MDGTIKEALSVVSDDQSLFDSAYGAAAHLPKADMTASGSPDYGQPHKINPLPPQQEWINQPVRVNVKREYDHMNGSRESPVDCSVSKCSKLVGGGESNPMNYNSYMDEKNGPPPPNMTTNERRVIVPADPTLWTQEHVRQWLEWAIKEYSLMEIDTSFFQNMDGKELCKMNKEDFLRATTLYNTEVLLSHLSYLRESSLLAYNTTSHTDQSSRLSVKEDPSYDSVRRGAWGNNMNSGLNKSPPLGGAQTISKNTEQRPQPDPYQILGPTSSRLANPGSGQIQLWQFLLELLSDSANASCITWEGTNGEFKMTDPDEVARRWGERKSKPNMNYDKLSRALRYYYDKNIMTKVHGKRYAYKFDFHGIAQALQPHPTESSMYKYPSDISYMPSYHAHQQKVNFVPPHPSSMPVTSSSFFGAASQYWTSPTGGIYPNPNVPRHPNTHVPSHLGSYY
Outline: (§1)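 Pools of DNA-barcoded human transcription factors, expressed in yeast as GST fusions on glutathione beads and combined with a tag-only sample, were incubated with 200 nmole of a 16-mer random double-stranded DNA library. Incubation took 30 min at room temperature in Tris/NaCl/DTT/glycerol buffer and was followed by washing, 0.1% formaldehyde crosslinking, proximity ligation (BsaI/T4 ligase, 1 h, 37 °C), PCR amplification and sequencing on an Illumina NextSeq500. Binding signal is the ratio of a hexamer's read frequency for a factor to its frequency for the tag-only sample.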

ELK1 = biological target: T2, ELK1 (Homo sapiens, UniProt P19419 1-428)
T2 sequence: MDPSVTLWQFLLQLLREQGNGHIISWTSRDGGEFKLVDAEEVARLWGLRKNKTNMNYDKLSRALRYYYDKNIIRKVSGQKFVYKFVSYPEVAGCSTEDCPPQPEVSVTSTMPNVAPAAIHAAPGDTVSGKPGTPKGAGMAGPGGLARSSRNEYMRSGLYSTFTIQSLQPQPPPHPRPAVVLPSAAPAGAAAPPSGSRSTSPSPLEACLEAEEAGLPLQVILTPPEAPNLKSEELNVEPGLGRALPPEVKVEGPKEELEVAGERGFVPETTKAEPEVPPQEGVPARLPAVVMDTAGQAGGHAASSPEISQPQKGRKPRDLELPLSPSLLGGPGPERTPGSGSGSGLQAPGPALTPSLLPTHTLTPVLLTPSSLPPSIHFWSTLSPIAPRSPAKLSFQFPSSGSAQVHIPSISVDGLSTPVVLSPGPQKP
Outline: as §1

GABPA = biological target: T3, GABPA (Homo sapiens, UniProt Q06546 1-454)
T3 sequence: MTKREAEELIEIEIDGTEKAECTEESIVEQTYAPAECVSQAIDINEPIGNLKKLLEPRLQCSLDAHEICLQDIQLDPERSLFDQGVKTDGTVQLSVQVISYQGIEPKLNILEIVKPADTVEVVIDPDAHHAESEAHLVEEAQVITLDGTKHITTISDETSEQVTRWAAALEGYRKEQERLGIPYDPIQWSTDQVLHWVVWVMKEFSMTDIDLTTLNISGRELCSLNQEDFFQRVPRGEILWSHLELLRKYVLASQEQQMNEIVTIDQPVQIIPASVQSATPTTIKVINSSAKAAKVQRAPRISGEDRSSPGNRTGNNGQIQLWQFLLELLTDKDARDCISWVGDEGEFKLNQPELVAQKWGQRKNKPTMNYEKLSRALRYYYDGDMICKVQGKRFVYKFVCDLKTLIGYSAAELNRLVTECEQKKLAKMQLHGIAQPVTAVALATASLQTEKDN
Outline: as §1

ERG = biological target: T4, ERG (Homo sapiens, UniProt P11308 1-479)
T4 sequence: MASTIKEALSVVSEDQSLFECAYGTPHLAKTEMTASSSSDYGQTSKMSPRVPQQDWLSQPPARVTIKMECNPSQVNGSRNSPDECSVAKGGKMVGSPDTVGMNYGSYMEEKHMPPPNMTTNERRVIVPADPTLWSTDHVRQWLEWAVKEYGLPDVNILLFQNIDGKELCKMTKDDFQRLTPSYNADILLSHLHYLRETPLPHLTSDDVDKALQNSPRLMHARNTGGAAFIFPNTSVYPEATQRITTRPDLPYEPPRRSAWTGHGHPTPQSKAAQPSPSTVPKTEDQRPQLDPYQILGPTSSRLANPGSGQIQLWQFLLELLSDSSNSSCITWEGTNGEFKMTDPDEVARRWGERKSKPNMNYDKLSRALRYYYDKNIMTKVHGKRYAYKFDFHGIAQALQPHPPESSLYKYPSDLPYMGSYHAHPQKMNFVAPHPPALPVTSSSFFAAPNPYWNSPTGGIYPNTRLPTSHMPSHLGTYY
Outline: as §1

ELF1 = ELF1 (Homo sapiens, UniProt P32519 1-619)
Outline: as §1

EHF = biological target: T5, EHF (Homo sapiens, UniProt Q9NZC4 1-300)
T5 sequence: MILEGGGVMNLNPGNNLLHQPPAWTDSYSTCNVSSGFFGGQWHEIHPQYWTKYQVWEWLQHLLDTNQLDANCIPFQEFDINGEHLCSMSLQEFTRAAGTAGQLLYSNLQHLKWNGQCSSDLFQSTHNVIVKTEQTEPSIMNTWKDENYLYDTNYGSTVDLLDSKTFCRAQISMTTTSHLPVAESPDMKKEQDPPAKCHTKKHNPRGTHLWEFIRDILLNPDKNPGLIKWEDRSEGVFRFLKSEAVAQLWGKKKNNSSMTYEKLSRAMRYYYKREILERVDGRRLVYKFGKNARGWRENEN
Outline: as §1

SPI1 = SPI1 (Homo sapiens, UniProt P17947 1-270)
Outline: as §1

SPIB = SPIB (Homo sapiens, UniProt Q01892 1-262)
Outline: as §1

ELK3 = biological target: T6, ELK3 (Homo sapiens, UniProt P41970 1-407)
T6 sequence: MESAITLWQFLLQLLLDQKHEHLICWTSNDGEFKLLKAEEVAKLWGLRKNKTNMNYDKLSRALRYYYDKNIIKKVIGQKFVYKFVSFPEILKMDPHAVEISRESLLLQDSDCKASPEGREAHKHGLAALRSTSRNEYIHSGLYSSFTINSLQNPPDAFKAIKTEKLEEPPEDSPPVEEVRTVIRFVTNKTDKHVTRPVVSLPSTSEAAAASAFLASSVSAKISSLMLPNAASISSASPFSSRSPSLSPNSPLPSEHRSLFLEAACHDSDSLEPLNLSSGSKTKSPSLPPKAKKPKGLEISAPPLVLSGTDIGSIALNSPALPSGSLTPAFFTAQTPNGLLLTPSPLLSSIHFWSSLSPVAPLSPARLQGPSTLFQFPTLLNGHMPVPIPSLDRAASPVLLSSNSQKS
Outline: as §1

Sequence of SPIB (Q01892 whole entry): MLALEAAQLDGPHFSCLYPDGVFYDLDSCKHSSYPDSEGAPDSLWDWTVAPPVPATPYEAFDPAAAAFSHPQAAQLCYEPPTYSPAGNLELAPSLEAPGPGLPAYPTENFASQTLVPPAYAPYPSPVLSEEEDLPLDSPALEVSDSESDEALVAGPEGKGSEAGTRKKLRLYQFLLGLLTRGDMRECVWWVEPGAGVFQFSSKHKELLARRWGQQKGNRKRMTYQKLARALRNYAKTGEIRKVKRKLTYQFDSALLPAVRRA
Sequence of ELF1 (P32519 whole entry): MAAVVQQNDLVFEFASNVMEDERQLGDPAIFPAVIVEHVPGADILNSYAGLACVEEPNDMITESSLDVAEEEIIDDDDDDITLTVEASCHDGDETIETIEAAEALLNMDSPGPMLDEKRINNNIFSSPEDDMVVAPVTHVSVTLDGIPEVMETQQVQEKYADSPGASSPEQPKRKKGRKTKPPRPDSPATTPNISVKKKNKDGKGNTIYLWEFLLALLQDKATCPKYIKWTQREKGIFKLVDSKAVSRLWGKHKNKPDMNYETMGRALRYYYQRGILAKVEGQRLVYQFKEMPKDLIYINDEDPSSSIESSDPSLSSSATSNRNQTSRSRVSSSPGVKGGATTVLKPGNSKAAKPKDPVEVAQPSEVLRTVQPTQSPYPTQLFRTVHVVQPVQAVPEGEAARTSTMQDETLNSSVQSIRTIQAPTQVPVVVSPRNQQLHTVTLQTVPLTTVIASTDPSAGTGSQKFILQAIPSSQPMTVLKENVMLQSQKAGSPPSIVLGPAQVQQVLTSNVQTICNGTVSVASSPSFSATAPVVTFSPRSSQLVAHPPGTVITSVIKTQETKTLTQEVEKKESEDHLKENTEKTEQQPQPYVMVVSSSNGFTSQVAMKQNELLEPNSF

Q: For TCACTC, which binding signal (FLI1) is on record?
A: 1.16 fold enrichment (6-mer frequency, TF over GST control)

Q: And the binding signal (ELK1)?
A: 1.19 fold enrichment (6-mer frequency, TF over GST control)

Q: What about the binding signal (GABPA) of the same sequence?
A: 1.28 fold enrichment (6-mer frequency, TF over GST control)

Q: And the binding signal (ERG)?
A: 1.18 fold enrichment (6-mer frequency, TF over GST control)

Q: What about the binding signal (ELF1) of the same sequence?
A: 1.34 fold enrichment (6-mer frequency, TF over GST control)

Q: And the binding signal (EHF)?
A: 1.27 fold enrichment (6-mer frequency, TF over GST control)

Q: What about the binding signal (SPI1) of the same sequence?
A: 1.21 fold enrichment (6-mer frequency, TF over GST control)

Q: What about the binding signal (SPIB) of the same sequence?
A: 1.26 fold enrichment (6-mer frequency, TF over GST control)

Q: What about the binding signal (ELK3) of the same sequence?
A: 1.18 fold enrichment (6-mer frequency, TF over GST control)
